From PMC4336329 (PLoS ONE, 2015)
The whole screen tested about 310,000 compounds, of which about 14,000 (4.5%) showed an effect of 50% or more. The effect is printed as a negative number. The sample holds strong results, similar compounds and a random draw of the others, so the mix is not that of the screen.

Target: human ether-à-go-go-related gene (hERG) potassium channel (human, UniProt Q12809)
Experiment: primary screen, population patch clamp on CHO cells stably expressing hERG; higher = less effect of the substance
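Note: peak tail current of the secondary pulse compared with the same well before compound.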

Sequence of human ether-à-go-go-related gene (hERG) potassium channel (Q12809 whole entry, looked up): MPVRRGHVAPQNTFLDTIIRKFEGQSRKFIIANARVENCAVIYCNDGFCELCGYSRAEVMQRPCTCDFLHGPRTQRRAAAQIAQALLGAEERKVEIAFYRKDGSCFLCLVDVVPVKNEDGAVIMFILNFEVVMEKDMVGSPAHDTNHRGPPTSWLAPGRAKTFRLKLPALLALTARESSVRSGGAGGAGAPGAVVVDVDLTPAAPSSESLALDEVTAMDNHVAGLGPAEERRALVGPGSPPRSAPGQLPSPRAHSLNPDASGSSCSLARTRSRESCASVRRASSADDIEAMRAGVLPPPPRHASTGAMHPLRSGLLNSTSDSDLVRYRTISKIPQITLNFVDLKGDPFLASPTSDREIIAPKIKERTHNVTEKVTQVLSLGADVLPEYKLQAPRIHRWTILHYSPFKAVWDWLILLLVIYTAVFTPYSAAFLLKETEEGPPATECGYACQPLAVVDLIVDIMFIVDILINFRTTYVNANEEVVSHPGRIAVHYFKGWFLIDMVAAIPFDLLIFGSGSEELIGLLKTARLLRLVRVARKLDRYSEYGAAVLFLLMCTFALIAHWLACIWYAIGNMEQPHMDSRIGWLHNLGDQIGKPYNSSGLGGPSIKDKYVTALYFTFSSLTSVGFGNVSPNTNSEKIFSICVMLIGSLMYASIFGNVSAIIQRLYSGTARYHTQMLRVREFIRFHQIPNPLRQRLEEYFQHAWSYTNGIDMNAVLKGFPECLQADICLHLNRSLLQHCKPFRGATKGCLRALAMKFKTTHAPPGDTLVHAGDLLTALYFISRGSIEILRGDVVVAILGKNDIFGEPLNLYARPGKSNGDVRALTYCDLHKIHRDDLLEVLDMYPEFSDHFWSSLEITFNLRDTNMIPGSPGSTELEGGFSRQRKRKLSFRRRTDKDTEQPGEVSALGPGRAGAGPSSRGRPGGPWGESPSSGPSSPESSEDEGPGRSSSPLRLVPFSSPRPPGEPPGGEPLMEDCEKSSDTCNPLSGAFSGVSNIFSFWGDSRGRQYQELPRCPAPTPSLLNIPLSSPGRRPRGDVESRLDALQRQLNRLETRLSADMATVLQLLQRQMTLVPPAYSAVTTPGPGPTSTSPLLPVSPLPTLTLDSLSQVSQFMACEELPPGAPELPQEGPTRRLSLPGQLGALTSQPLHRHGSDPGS

Compound	hERG current change (%, negative = inhibition) at 10uM [%]
CCN(CC)c1ccccc1	12.7
COc1ccc(C(=O)OCC(=O)N(C)C2CCS(=O)(=O)C2)cc1S(=O)(=O)N(C)Cc1ccccc1 (centres unmarked)	-15.7
Fc1ccc(N2CCN(c3nc(-c4ccco4)cc(C(F)(F)F)n3)CC2)cc1	15.2
O=C(Cn1nc(Cc2cccnc2)c2ccccc2c1=O)NCC1COc2ccccc2O1 (centres unmarked)	-57.4
O=C(CCN1CCN(c2ccccc2F)CC1)Nc1ccc(F)cc1	-18.3
CC1CC(C)CN(CCCSc2ccccc2)C1.O=C(O)C(=O)O (centres unmarked)	-64.3
COc1ccc2occ(C(=O)c3coc4ccc(O)c(CN(C)C)c34)c2c1.Cl	-72.1
COc1ccccc1NC(=O)N(Cc1ccco1)Cc1cc2ccc(C)c(C)c2[nH]c1=O	8.85
Cl.O=C(OCCN1CCCCC1)c1cccc(Cl)c1	-30.6
O=C(CCc1ccc(Oc2cc([N+](=O)[O-])cc([N+](=O)[O-])c2)cc1)N1CCCCCC1	-30.2
COc1ccc(N2C(=O)CC(N3CCN(c4ccccc4)CC3)C2=O)cc1 (centres unmarked)	8.93
Nc1nc2n(n1)C(c1cccs1)CC(c1ccccc1)N2 (centres unmarked)	-23.5
Cn1cc(CN2CCN(c3ccccc3)CC2)c2ccccc21	-54
Cl.OCCN1CCN(CC(O)COc2ccc3c(c2)OCO3)CC1 (centres unmarked)	12.7
CC(C)N(CC#CC(O)(c1ccccc1)c1ccccc1)C(C)C	-70.4
Cc1ccc(C(OCC(O)CN2CCCCC2CO)c2ccccc2)cc1 (centres unmarked)	-62.8
CCOC(=O)c1c(NC(=O)CSc2nnc(-c3ccccc3)n2CC)sc(C(C)=O)c1C	-31
O=Nc1ccc(NOC(=O)c2ccccc2Br)cc1	3.45
COc1ccccc1Nc1nc(N)nc(CN2CCOCC2)n1	10.1
O=C(O)c1ccc(NS(=O)(=O)c2cccc(C(=O)Nc3ccc([N+](=O)[O-])cc3)c2)cc1	18.8
O=C(Nc1ccccc1)N1C2CCC1CC(O)(c1cccnc1)C2 (centres unmarked)	8.01
O=C(NCCN1CCN(c2ccccc2)CC1)c1cccn2c(=O)c3cc(Cl)ccc3nc12	-45.4

Compound	hERG current change (%, negative = inhibition) at 10uM [%]
CC(C)N(C(=O)CSc1nc2ccccc2n1Cc1ccc(F)cc1)C(C)C	-27.3
Cc1cc(C)c(NC(=O)CN(C)C(C)C(=O)N2CCc3ccccc32)c(C)c1 (centres unmarked)	-50.3
Cc1cc(C)c2cc(C#N)c(NCCOC(=O)c3ccccc3C)nc2c1	-54.8
Cn1cnnc1Sc1cc(N2CCNCC2)ccc1[N+](=O)[O-]	7.66
CCOC(=O)c1ccc(CNC(=O)CCC(=O)O)cc1	4.15
COc1ccccc1-c1cc(C(=O)NCCCN2CCOCC2)no1	-28
N=c1c(S(=O)(=O)c2ccc(Cl)cc2)cc2c(=O)n3ccccc3nc2n1CC1CCCO1 (centres unmarked)	-13.3
C=CCn1c(SCn2nnc3ccccc3c2=O)nnc1-c1ccc(F)cc1	-28.9
CC(C)(C)c1nc2c(Br)cc(Br)cc2c(=O)o1	18.9
O=C1CC(=C(c2ccccc2)c2ccccc2)C(=O)N1CCCN1CCN(c2cccc(Cl)c2)CC1	1.35
CN(C)CCCN(C(=O)c1ccc(C(=O)c2ccccc2)cc1)c1nc2c(F)cccc2s1	-67.3
COc1ccc(C(=O)N/C(=C\c2ccc3c(c2)OCO3)C(=O)N2CCOCC2)cc1	19.6
CCOC(=O)C1CCCN(C(=O)c2cc(Nc3ccc(OC)c(OC)c3)nc3ccccc23)C1 (centres unmarked)	-14.9
O=C(CSc1ncn[nH]1)Nc1ccc(Cl)c(Cl)c1	0.453
Cc1ccccc1NS(=O)(=O)c1cc(OCC(N)=O)c(C)cc1Cl	5.68
COc1cccc(-n2c(SCC(N)=O)nnc2-c2ccco2)c1	13.7
CN(Cc1ccc(C(F)(F)F)cc1)C(=O)C1CCC(=O)N(C2CC2)C1 (centres unmarked)	-51.7
COc1ccc(C)cc1NC(=O)NNC(=O)c1cc2ccccc2cc1O	12.1
O=C(Cc1ccccn1)c1ccc(Cl)cc1	17
CCCCn1nc(C(=O)N(CCOC)c2c(N)n(CCCC)c(=O)[nH]c2=O)c2ccccc2c1=O	6.16
COc1ccc(-c2nc3ccccc3n2Cc2ccc(C)cc2)cc1	-6.29
CC(CCN1CCN(CCO)CC1)c1ccccc1 (centres unmarked)	9.32
